{
  "source": "PubChem BioAssay AID934",
  "about": "(National Center for Advancing Translational Sciences (NCATS), 2007)",
  "note": "Results filed as inconclusive are left out. A call without a number means that no potency is given here. Activity calls are given as the source filed them. Calls follow the shape of the dose curve; as a rule, active = well fitted activation curve with a large enough effect; inconclusive = small, poorly fitted or top-dose-only effect; inactive = flat fitted curve, though single readings scatter.",
  "data": [
    {"test": "Parental Cell Counter Screen for Stat Signaling Pathway Assay", "conditions": "ME-180 parental cells, blue fluorescence artefact counter-screen; series mostly up to 38.3 µM", "source_text": "NIH Molecular Libraries Screening Centers Network [MLSCN] NIH Chemical Genomics Center [NCGC] MLSCN Grant: None NCGC Assay Overview: This assay is a counter screen for the Stat signaling pathway assay (PubChem AID 446). The Stat assay is cell-based and measures Interleukin 6 (IL-6) mediated modulation of a beta-lactamase reporter gene controlled by a STAT inducible element (SIE-bla cells, Invitrogen). IL-6 is a cytokine that signals via the JAK/STAT pathway and is implicated in cancer and inflammation. […] Compounds active in the parental ME-180 cells are likely fluorescent.\nNCGC Assay Protocol Summary: Cells were trypsinized, washed in assay medium (AM, OPTI MEM with 0.5% fetal bovine serum, 0.1 mM nonessential amino acids, 1 mM sodium pyruvate, 10mM HEPES pH 7.3, 100U/ml penicillin, and 100 ug/ml streptomycin) and suspended at […] in AM. Approximately 2500 cells in 5 uL/well was dispensed into 1536-well plates and the cells were incubated overnight at 37 C. 23 nL of compound were delivered by a pin tool and 1 uL of IL-6 (40 pM final concentration in AM) was added. After plates were incubated at 37 C for 5 hrs, 1uL of detector mix (LiveBLAzerTM, Invitrogen) was added, the plates incubated at room temperature for 2.5 hrs, and fluorescence intensity at 460 and 530 nm emissions was measured at 405 nm excitation by an Envision (Perkin Elmer).", "values": [
      {"compound": "c1ccc2c(c1)[I+]c1ccccc1-2", "Potency": "inactive"},
      {"compound": "Cc1c2ccncc2c(C)c2c1[nH]c1ccccc12", "Potency": "15.8 µM (active)"},
      {"compound": "COC1=C(C)C(=O)c2c(c(COC(N)=O)c3n2C[C@@H]2[C@@H]3N2C)C1=O", "note": "(stereo not given in full)", "Potency": "12.6 µM (active)"},
      {"compound": "COc1cccc2c1C(=O)c1c(O)c3c(c(O)c1C2=O)C[C@](O)(/C(C)=N\\O)C[C@@H]3O[C@H]1C[C@H](N)[C@@H](O)[C@H](C)O1", "Potency": "inactive"},
      {"compound": "COC(=O)C(O)(c1ccc(NC(=O)c2ccco2)c(OC)c1)C(F)(F)F", "note": "(stereo not given)", "Potency": "0.0063 µM (active)"},
      {"compound": "CC[C@]1(O)C(=O)OCc2c1cc1n(c2=O)Cc2cc3ccccc3nc2-1", "Potency": "inactive"},
      {"compound": "CN(N=O)c1ccc(O)c(O)c1", "Potency": "inactive"},
      {"compound": "CCn1cnc2c(Nc3cccc(Cl)c3)nc(N[C@@H]3CCCC[C@H]3N)nc21", "Potency": "inactive"},
      {"compound": "COc1ccc2c3c([nH]c2c1)C(C)=NCC3", "Potency": "12.6 µM (active)"},
      {"compound": "O=c1ccc2cc(O[C@H]3O[C@@H](CO)[C@@H](O)[C@@H](O)[C@@H]3O)c(O)cc2o1", "Potency": "15.8 µM (active)"}
    ]}
  ]
}
